The source made the active and inactive calls.

One assay addresses Albumin (Bos taurus) (UniProt P02769). Description: bovine serum albumin binders on microarray, profiling panel, artefact control for SMM control protein annotation, biochemical, small-molecule microarray, Alexa647 label, 635/667 nm fluorescence (AID 1118).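 Note: score merges 667 nm emission intensity and signal-to-noise per printed compound spot.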 The note with it: BSA-A647 binding, fluorescence 635 nm, higher = more signal.
The nature of assay [1]: small-molecule microarray binders of probe aXIP, primary screen, biochemical, NeuroSMM set, 635/667 nm fluorescence (AID 1119).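 Note: probe is the protein aXip251-270 applied at 1 µg/mL to compound-printed slides; binding of probe to printed compounds measured as 667 nm fluorescence plus signal to noise.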 Conditions: higher = more signal, called active from +8 up or from −8 down.
Assay [2] in a line: small-molecule binders of probe aNOTCH3, primary screen, biochemical, small-molecule microarray, 635/667 nm fluorescence (AID 1120).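 Note: probe is a biotin-tagged antibody raised against NOTCH3 rather than NOTCH3 protein; score merges spot fluorescence near 667 nm with spot signal to noise.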 Conditions: higher = more signal.
A short description of assay [3]: small-molecule binders of probe aNOTCH2, primary screen, biochemical, small-molecule microarray, 635/667 nm fluorescence (AID 1121).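 Note: score merges feature fluorescence read at 667 nm with its signal to noise.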 Conditions: higher = more signal.
The target in assay [4] is Carbonic anhydrase 2 (Homo sapiens) (UniProt P00918). Nature of the assay: CAII small-molecule binders, profiling panel, biochemical, small-molecule microarray, Alexa647-labelled CAII (AID 1122). Conditions: CAII-A647 binding fluorescence, higher = more signal.
Assay [5] in a line: COS7 lysate on small-molecule microarray, probe aHis, 635 nm (AID 1123).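 Note: z-score combines 667nm fluorescence intensity with signal-to-noise per printed compound spot.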 Conditions: COS7 cell lysate, fluorescence, higher = more signal.
A short description of assay [6]: compound binding in COS7 lysate, probe aLAP1, primary screen, cell lysate, small-molecule microarray (AID 1124).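 Note: lysate comes from COS7 cells expressing LAP1 and is applied at 0.3 µg/mL; score merges spot fluorescence near 667 nm with signal-to-noise over triplicate slides.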 Conditions: probe aLAP1, fluorescence, higher = more signal.
For another assay, the system named is Sam68 (KHDRBS1). Nature of the assay: Sam68 small-molecule binders, primary screen, biochemical, small-molecule microarray, 635 nm fluorescence (AID 1125).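 Note: score merges 667 nm channel intensity with signal to noise over triplicate slides.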 The note with it: small-molecule microarray binding, higher = more signal.
Assay [7] concerns Chordin-like protein 2 (CHRDL2). Description: CHRDL2 small-molecule binders, primary screen, biochemical, small-molecule microarray, 635 nm fluorescence (AID 1126).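 Note: printed compound slides probed with Chrdl2 protein at 4 µg/mL for 1 h at 4 C; score merges 667 nm emission intensity with signal to noise over three replicate slides.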 The note with it: small-molecule microarray binding, fluorescence 635 nm; higher = more signal.
For assay [8], the target named is Concanavalin-A (Canavalia ensiformis) (UniProt P02866). Nature of the assay: ConA small-molecule binders, primary screen, artefact control for SMM control protein annotation, biochemical, small-molecule microarray, Alexa647 label, 635 nm (AID 1127).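 Note: z combines 667 nm emission intensity with signal-to-noise across three replicate slides.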 The note with it: ConA-A647 binding fluorescence, higher = more signal.
Concanavalin-A (Canavalia ensiformis), sequence (P02866 whole entry, looked up): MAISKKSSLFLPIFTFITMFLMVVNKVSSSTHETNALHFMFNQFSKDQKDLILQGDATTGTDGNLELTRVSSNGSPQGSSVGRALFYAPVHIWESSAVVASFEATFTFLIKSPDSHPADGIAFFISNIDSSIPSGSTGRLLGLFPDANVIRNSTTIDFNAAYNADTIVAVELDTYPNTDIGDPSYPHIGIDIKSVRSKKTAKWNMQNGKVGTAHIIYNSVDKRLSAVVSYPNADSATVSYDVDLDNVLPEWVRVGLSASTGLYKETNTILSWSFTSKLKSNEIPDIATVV
Assay [9] is described as follows: anti-His antibody binders, primary screen, artefact control for SMM control protein annotation, biochemical, small-molecule microarray, 635 nm fluorescence (AID 1128).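 Note: score merges feature fluorescence with signal-to-noise for each printed compound spot.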 Conditions: anti-His Alexa647 antibody binding, higher = more signal.
Assay [10] concerns Human papillomavirus type 1a E7 protein (residues 1-88). Description: HPV1a E7 small-molecule binders, primary screen, biochemical, small-molecule microarray, residues 1-88, 635 nm (AID 1129). Conditions: small-molecule microarray binding, fluorescence 635 nm; higher = more signal.
Assay [11] concerns the target Focal adhesion kinase 1 (Homo sapiens) (UniProt Q05397). Nature of the assay: small-molecule microarray binders of FAK, primary screen, biochemical, 635/667 nm fluorescence, BSA, DTT (AID 1130).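 Note: composite of spot emission at 667 nm and signal to noise over triplicate slides.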 Conditions: PTK2 binding, 635 nm fluorescence, higher = more signal.
In assay [12] the test system is Fibrinogen (Alexa647-labelled). Nature of the assay: fibrinogen binders on compound microarrays, profiling panel, artefact control for SMM control-protein annotation, biochemical, small-molecule microarray, 635/667 nm fluorescence (AID 1131).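 Note: z-score merges 667 nm fluorescence with per-spot signal-to-noise over triplicate slides.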 Conditions: fibrinogen-A647 binding fluorescence, higher = more signal.
Assay [13] deals with Follistatin (Homo sapiens) (UniProt P19883). Nature of the assay: follistatin binders on small-molecule microarrays, primary screen, biochemical, small-molecule microarray, 635/667 nm fluorescence (AID 1132). The note with it: FST binding, 635 nm fluorescence, higher = more signal.
Follistatin (Homo sapiens), sequence (P19883 whole entry, looked up): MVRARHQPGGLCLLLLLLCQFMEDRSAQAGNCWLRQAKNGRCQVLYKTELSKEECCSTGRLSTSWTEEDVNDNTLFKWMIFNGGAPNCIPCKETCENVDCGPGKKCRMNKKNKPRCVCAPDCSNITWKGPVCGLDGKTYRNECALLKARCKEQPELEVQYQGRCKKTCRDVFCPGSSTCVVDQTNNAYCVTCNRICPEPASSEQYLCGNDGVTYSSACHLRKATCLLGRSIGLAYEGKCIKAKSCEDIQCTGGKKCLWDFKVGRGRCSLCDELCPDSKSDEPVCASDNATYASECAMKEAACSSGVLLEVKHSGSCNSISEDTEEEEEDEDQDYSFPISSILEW
In assay [14] the target is Fibroblast growth factor 2 (Homo sapiens) (UniProt P09038). Nature of the assay: FGF2 binders on small-molecule microarrays, primary screen, biochemical, small-molecule microarray, 635/667 nm fluorescence (AID 1133). The note with it: small-molecule microarray binding, FGF2, fluorescence 635/667; higher = more signal.
Fibroblast growth factor 2 (Homo sapiens), sequence (P09038 whole entry, looked up): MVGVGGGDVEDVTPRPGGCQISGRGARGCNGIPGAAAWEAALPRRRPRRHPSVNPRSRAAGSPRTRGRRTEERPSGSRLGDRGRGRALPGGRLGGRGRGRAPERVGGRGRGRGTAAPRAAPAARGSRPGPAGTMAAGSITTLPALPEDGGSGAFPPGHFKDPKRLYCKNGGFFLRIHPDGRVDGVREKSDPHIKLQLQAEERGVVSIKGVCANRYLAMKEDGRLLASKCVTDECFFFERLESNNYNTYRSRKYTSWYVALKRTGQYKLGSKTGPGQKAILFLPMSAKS
A short description of assay [15]: mitochondrial membrane potential change in A549 cells, profiling panel, cell-based, JC-1 fluorescence, basal, 24 h, 100 nL (AID 1138).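 Note: A549 lung adenocarcinoma cells under basal conditions with no added stimulus; test concentration not given here.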 Conditions: higher = more signal.
The test system of the next assay is Lefty1. Description: Lefty1 binders on small-molecule microarrays, primary screen, biochemical, small-molecule microarray, 635/667 nm fluorescence (AID 1139). The note with it: small-molecule microarray binding, fluorescence 635/667; higher = more signal.
Assay [16] concerns wheat germ agglutinin (Triticum aestivum), Alexa647-labelled. Description: wheat germ agglutinin binders on compound microarrays, profiling panel, artefact control for SMM control-protein annotation, biochemical, small-molecule microarray, 635/667 nm fluorescence (AID 1140).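 Note: score merges 667 nm feature emission with signal to noise over triplicate slides.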 Conditions: WGA-A647 binding, 635 nm fluorescence, higher = more signal.
For assay [17], the target named is Luciferin 4-monooxygenase (Photinus pyralis) (UniProt P08659). Nature of the assay: firefly luciferase enzyme inhibitors, primary screen, biochemical, luminescence, purified enzyme, 2006 set (AID 1141).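 Note: cell-free assay with purified firefly luciferase at 100 ng per well in PBS; test concentration not given here.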 The note with it: SteadyGlo luminescence, 30 min, higher = more signal, called active from +8 up or from −8 down.
Luciferin 4-monooxygenase (Photinus pyralis), sequence (P08659 whole entry, looked up): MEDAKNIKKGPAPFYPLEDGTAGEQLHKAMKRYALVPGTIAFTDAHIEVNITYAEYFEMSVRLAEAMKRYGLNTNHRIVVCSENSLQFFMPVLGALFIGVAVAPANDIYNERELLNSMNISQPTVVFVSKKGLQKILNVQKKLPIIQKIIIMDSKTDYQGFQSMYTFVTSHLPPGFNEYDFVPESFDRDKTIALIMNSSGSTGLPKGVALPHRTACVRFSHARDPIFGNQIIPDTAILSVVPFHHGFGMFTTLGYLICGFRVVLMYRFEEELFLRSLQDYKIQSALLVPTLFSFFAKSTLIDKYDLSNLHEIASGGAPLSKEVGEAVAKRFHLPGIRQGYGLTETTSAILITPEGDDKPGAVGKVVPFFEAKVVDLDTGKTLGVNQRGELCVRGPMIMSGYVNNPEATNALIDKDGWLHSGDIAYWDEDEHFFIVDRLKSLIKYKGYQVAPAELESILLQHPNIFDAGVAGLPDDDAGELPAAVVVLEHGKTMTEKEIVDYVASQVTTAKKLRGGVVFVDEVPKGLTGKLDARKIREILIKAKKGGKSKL

Focal adhesion kinase 1 (Homo sapiens), sequence (Q05397 whole entry, looked up): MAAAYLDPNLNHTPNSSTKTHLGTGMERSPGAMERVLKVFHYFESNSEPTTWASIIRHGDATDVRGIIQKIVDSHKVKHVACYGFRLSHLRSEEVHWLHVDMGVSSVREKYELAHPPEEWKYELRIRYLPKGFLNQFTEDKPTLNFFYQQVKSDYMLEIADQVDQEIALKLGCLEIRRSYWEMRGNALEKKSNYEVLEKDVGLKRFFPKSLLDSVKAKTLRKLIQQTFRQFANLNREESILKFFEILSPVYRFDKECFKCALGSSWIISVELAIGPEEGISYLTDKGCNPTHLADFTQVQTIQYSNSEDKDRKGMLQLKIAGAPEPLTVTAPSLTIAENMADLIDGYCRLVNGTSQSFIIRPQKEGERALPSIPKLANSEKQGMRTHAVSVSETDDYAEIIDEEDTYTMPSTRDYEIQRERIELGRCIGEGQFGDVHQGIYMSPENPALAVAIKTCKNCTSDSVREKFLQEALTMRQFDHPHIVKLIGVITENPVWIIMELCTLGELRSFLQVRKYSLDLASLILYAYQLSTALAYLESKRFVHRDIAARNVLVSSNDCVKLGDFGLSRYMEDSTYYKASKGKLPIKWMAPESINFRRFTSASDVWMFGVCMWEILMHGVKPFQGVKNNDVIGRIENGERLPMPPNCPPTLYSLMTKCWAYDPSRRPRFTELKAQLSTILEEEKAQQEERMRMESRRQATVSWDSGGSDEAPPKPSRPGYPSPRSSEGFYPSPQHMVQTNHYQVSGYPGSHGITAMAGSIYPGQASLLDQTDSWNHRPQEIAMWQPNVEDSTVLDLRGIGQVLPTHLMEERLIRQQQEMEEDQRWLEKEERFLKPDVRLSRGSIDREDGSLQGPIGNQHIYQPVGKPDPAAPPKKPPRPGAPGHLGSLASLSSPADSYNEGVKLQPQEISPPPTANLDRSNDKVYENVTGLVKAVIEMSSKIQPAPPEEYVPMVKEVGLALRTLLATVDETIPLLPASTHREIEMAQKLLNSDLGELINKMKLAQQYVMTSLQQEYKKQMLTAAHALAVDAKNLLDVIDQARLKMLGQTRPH
Albumin (Bos taurus), sequence (P02769 whole entry, looked up): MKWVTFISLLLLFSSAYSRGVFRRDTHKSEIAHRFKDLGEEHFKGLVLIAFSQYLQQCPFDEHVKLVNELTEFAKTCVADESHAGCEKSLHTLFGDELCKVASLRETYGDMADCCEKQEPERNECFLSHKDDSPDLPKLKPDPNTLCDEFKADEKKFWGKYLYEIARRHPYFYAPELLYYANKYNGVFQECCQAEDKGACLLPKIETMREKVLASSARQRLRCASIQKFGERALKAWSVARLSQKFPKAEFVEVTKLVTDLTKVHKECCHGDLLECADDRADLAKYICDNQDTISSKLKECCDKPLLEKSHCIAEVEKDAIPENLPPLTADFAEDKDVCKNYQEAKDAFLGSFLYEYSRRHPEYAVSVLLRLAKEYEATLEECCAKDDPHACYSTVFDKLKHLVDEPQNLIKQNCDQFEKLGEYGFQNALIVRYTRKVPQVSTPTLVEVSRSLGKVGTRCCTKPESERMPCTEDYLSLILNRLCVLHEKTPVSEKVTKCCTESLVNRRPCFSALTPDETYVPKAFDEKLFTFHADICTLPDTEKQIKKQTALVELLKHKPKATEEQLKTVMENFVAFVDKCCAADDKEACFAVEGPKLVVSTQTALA

For the compound `COC(=O)[C@@]1(Cc2ccccc2)[C@H]2c3cc(C(=O)N4CCCC4)n(Cc4ccc(O)c(OC)c4)c3C[C@H]2CN1C(=O)c1ccccc1`, the composite z-score is 0.638 with Albumin (Bos taurus); 0.63 in [2]; 0.302 in assay [3]; 0.83 in [4]; 2.37 in assay [5]; 0.0364 in [6]. The composite z-score was 0.008 in the assay on Sam68 (KHDRBS1); -1.62 in assay [7]; 0.284 in [8]; 0.882 in assay [9]; 1.27 in assay [10]; 0.553 in assay [11]. For the same compound, the composite z-score in assay [12] was -0.685; in assay [13], 0.284; in assay [14], -0.638; in the assay on Lefty1 it was -0.0456; in assay [16] it was 0.504. Also, the composite Z-score in [1] was -0.0662 (inactive). The z-score in assay [15] is 1.15; in [17], 1.04 (inactive).
For `C=C(CCCC)/C(=C/C[C@@H](OC(C)=O)c1cccc(OCCO)c1)c1cnc2ccccc2c1`, the composite z-score with Albumin (Bos taurus) was 0.0156; in assay [2], 0.0141; in assay [3] it was -0.124; in assay [4] it was 0.687; in assay [5], 0.366; in [6], -0.0843. Further, the composite z-score in the assay with Sam68 (KHDRBS1) was 0.788; in assay [7] it was 0.777; in [8], 0.606; in assay [9], 1.35; in assay [10] it was 0.157; in assay [11], -0.0542. The composite z-score was 0.0837 in assay [12]; 1.4 in [13]; 1.18 in [14]; 1.37 in the assay with Lefty1; 0.978 in [16]. For the same compound, the composite Z-score in assay [1] was 0.785 (inactive). Besides, the z-score in assay [15] was 0.908; in assay [17], -0.245 (inactive).
Regarding `CN1C(=O)C2C=CC(C(O)c3ccccc3)N(N3CCCCC3)C2C1=O` (stereo not given), the composite z-score with Albumin (Bos taurus) came to 0.988; in [2] it was 0.237; in assay [3], 0.0521; in assay [4], 0.846; in [5], 2.37; in assay [6], 0.676. Besides, the composite z-score was 1.02 in the assay on Sam68 (KHDRBS1); -0.409 in assay [7]; 0.872 in [8]; 0.841 in [9]; 1.04 in assay [10]; 0.352 in assay [11]. Moreover, the composite z-score in assay [12] is 0.412; in assay [13], 0.602; in assay [14], -0.234; in the assay with Lefty1, 0.0104; in assay [16], 0.573. In assay [1], the composite Z-score is -0.123 (inactive). The values for the z-score in assay [15] and in assay [17] were 0.0958 and -0.136 (inactive), respectively.
For the compound `CCOC(=O)C1=CC[C@@H](c2ccc(C(F)(F)F)cc2)N(S(=O)(=O)c2ccc(C)cc2)[C@H]1c1ccccc1`, the composite z-score came to 0.871 with Albumin (Bos taurus); 0.158 in assay [2]; 0.21 in assay [3]; 0.603 in assay [4]; 2.27 in assay [5]; 0.782 in assay [6]. The composite z-score is 1.31 in the assay with Sam68 (KHDRBS1); -0.863 in [7]; 1.13 in [8]; 2.1 in assay [9]; 1.21 in assay [10]; 0.81 in assay [11]. Moreover, the composite z-score in assay [12] is 0.955; in assay [13] it was 0.377; in [14] it was -0.149; in the assay on Lefty1, 0.0777; in [16], 1.22. Moreover, in [1], the composite Z-score is 0.506 (inactive). Besides, the z-score in assay [15] is -1.9; in assay [17] it was 0.849 (inactive).
For `NC(=O)NCC#Cc1ccc2c(c1)[C@]1(C(=O)N2)[C@H](C(=O)O)[C@H]2C(=O)O[C@H](c3ccccc3)[C@H](c3ccccc3)N2[C@@H]1c1ccc(O)cc1`, the composite z-score in the assay with Albumin (Bos taurus) was 0.424; in [2], 0.207; in assay [3], 0.314; in assay [4], 0.205; in assay [5], 0.361; in assay [6], -0.464. The composite z-score with Sam68 (KHDRBS1) was determined as 0.102; in assay [7], 0.265; in assay [8] it was 0.888; in assay [9], 0.0795; in assay [10] it was 0.0885; in assay [11] it was 0.06. Further, the composite z-score was found to be 0.972 in assay [12]; 1.31 in assay [13]; 0.153 in [14]; 0.654 in the assay on Lefty1; 0.642 in assay [16]. In addition, the composite Z-score in assay [1] is 0.116 (inactive). For the same compound, the values for the z-score in assay [15] and in [17] were -1.01 and -1.5 (inactive), respectively.
For `O=C1O[C@@H](c2ccccc2)[C@@H](c2ccccc2)N2[C@@H](c3ccc(OCCO)cc3)[C@]3(C(=O)Nc4ccc(C#CCCO)cc43)[C@@H](C(=O)NC[C@H](O)c3ccccc3)[C@H]12`, the composite z-score with Albumin (Bos taurus) was -0.517; in assay [2], 0.138; in assay [3] it was -0.143; in assay [4], 0.165; in [5] it was 1.66; in [6], 0.822. Further, the composite z-score in the assay on Sam68 (KHDRBS1) came to 1.26; in assay [7], 0.891; in assay [8], 1.07; in [9], 0.797; in assay [10], 1.17; in assay [11], 0.947. Besides, the composite z-score in assay [12] worked out at 0.668; in assay [13], 1.34; in [14], 1.01; in the assay with Lefty1, 0.958; in assay [16], 0.356. Further, the composite Z-score in [1] was 1.23 (inactive). Also, the z-score in [15] was 0.225; in [17], -1.15 (inactive).
